Experimental data taken from paper PMC4336329 (PLoS ONE, 2015).
Screen size: about 310,000 compounds; about 14,000 (4.5%) showed an effect of 50% or more. The effect is printed as a negative number. This excerpt belongs to a sample that is enriched for strong results.

The molecules below were run against human ether-à-go-go-related gene (hERG) potassium channel (human, UniProt Q12809) (assay: primary screen, population patch clamp on CHO cells stably expressing hERG; higher = less effect of the substance).
Sequence of human ether-à-go-go-related gene (hERG) potassium channel (Q12809 whole entry, looked up): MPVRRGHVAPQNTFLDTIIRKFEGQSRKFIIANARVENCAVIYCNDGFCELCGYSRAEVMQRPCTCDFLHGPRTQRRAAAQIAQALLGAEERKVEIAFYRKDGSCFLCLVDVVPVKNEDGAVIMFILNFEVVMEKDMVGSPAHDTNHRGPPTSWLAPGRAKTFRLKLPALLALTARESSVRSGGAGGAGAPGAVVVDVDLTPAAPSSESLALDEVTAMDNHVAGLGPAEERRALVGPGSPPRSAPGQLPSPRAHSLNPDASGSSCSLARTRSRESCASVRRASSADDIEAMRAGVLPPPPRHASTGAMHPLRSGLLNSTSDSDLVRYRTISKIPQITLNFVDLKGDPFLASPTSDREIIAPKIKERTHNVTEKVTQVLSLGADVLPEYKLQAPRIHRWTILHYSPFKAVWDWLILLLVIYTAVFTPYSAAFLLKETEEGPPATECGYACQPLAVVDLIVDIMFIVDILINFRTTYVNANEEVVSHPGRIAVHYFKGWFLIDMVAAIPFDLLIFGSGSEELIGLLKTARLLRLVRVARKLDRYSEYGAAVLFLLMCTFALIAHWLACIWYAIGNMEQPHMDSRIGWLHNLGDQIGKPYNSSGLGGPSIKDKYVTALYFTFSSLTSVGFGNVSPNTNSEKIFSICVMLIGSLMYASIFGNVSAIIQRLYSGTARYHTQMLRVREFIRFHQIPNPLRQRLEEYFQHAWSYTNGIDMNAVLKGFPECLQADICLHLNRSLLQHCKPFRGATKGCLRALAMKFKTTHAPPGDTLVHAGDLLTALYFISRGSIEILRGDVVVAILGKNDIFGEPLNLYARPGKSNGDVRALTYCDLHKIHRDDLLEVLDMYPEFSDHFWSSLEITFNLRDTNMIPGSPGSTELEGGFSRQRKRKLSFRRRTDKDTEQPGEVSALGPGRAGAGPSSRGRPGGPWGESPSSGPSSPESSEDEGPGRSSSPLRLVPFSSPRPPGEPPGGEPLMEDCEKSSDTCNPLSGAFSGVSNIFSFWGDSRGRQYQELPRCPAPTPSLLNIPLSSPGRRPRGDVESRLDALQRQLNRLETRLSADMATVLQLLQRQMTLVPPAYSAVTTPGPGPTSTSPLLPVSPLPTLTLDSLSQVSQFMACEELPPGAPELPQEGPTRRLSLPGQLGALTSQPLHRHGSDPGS
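Also: peak tail current of the secondary pulse compared with the same well before compound.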

Point of comparison: `Cl.O=C(CSc1nc2ccccc2[nH]1)N1CCN(C(=O)c2ccco2)CC1`, “hERG current change (%, negative = inhibition) at 10uM” value -23.4%. Against it:
- O=C(NCC1CCCO1)c1ccc2c(=O)n(CC3CCCO3)c(=S)[nH]c2c1 (centres unmarked) — higher, 6.52%
- Cc1sc2nc(COC(=O)c3cccc(OC(F)F)c3)[nH]c(=O)c2c1C — higher, 0.0335%
- O=c1[nH]n2c(=O)c3c([nH]c2c1N=Nc1cccc(Cl)c1)CCCC3 — higher, 3.75%
- COc1ccc2c(c1)C(=O)N(Cc1ccccc1)C(=O)C2(C)C — higher, 6.19%
- Cc1nn(Cc2ccc(Cl)cc2)c(C)c1NC(=O)c1cc(C(C)C)on1 — higher, 5.88%
- Cn1c(SCC(=O)NC2CC2)nnc1-c1ccco1 — higher, 9.16%
- Cc1ccc(NC(=O)[C@H](Cc2ccccc2)NC(=O)C2CCNCC2)cc1 — higher, 5.64%
- CCCCCOC(=O)c1ccccc1C(=O)O — higher, 16.1%
- CC(=O)N/C(=C\c1ccc(C)o1)C(=O)NCc1ccccc1 — higher, 21.8%
- COc1ccc(OC)c(N2C(=O)NC(=O)/C(=C/c3ccc([N+](=O)[O-])s3)C2=O)c1 — higher, 12.9%
- CC1(C(=O)N2CCC(CC3CC(c4cccc(Br)c4)=NO3)(C(=O)NCC3CCCCC3)CC2)CC1 (centres unmarked) — higher, -20.1%
- COc1ccc(CNC(=O)C2(CC3CC(c4ccccc4)=NO3)CCN(C(=O)CCCCCBr)CC2)cc1 (centres unmarked) — lower, -76.9%
- CC(C)(C)OC(=O)N1CCC(CC2CC(c3ccccc3)=NO2)(C(=O)O)CC1 (centres unmarked) — higher, 14.7%
- CC(C)(C)OC(=O)N1CCC(CC2CC(c3ccccc3)=NO2)(C(=O)NCc2ccccc2)CC1 (centres unmarked) — higher, -18.3%
- COc1ccc(CNC(=O)C2(CC3CC(c4ccccc4)=NO3)CCN(C(=O)C3(C)CC3)CC2)cc1 (centres unmarked) — lower, -67%
- COc1ccc(CNC(=O)C2(CC3CC(c4ccccc4)=NO3)CCN(C(=O)C3CCCC3)CC2)cc1 (centres unmarked) — lower, -71.6%
- COc1ccc(CNC(=O)C2(CC3CC(c4ccccc4)=NO3)CCN(C(=O)OC(C)(C)C)CC2)cc1 (centres unmarked) — lower, -30.5%
- COC(=O)C1(CC2CC(c3ccccc3)=NO2)CCN(C(=O)OC(C)(C)C)CC1 (centres unmarked) — higher, -11.4%
- CCCNC(=O)C1(CC2CC(c3ccccc3)=NO2)CCN(C(=O)C2CCCC2)CC1 (centres unmarked) — lower, -41.8%
- COc1ccc(CNC(=O)C2(CC3CC(c4ccccc4)=NO3)CCN(C(=O)c3cccc(O)c3)CC2)cc1 (centres unmarked) — lower, -68.2%
- CCOc1cc(C(=O)N2CCC(CC3CC(c4ccccc4)=NO3)(C(=O)NCc3ccc(OC)cc3)CC2)cc(OCC)c1OCC (centres unmarked) — higher, -8.88%
- CCCCC1=CC2=CC(=O)C(C)(OC(=O)CC)C(=O)C2=CN1c1ccccc1 (centres unmarked) — higher, 1.5%
- CCO[C@H]1OC(C(=O)NCc2ccccc2)=C[C@@H](C2CCCCC2)[C@@H]1CCCO — higher, -19.8%
- COC(=O)C1=C(c2ccc(S(C)(=O)=O)cc2)C[C@@H]2CC[C@H]1N2C(=O)NCCNC(C)=O — higher, 14.6%
- Cc1occc1-c1nnc(SCC(=O)N2CCCCC2)o1 — higher, -8.31%
- CCC(C)(CC(=O)Nc1nccs1)c1ccccc1 (centres unmarked) — higher, 7.66%
- COc1cccc(Cn2cc(C)cc(NC(=O)NCc3ccccc3)c2=O)c1 — higher, 11.9%
- Nc1nc(Cl)cc(Sc2ccc(F)cc2)n1 — higher, 7.51%
- NNC(=O)c1oc2nc(-c3cccs3)cc(-c3ccco3)c2c1N — lower, -69.8%
- NNC(=O)c1oc2nc(-c3ccco3)cc(-c3ccco3)c2c1N — higher, -12.8%
- NNC(=O)c1oc2nc(-c3ccccc3)cc(-c3ccco3)c2c1N — higher, 0.558%
- CCCCN(C(=O)c1ccc2c(c1)OCO2)c1c(N)n(CCCC)c(=O)[nH]c1=O — higher, 25.7%
- CSCCC(NS(=O)(=O)c1ccccc1F)C(=O)Nc1ccncc1 (centres unmarked) — higher, -10.8%
- O=c1cc(Nc2cccc(Br)c2)[nH]c(=O)[nH]1 — higher, -11.5%
- CCOC(=O)N1CCN(C(=O)c2ccc3nc(N4CCCCC4)sc3c2)CC1 — higher, -15.7%
- CCOc1ccc2nc(N3CCC(C(=O)N4CCN(C5CCCCC5)CC4)CC3)sc2c1 — lower, -46.1%
- Cc1cc(C)c(C#N)c(N2CCN(C(=O)C3COc4ccccc4O3)CC2)n1 (centres unmarked) — lower, -75.4%
- CCOc1ccc2nc(N3CCC(C(=O)N4CCC5(CC4)OCCO5)CC3)sc2c1 — higher, -8.46%
- Cc1cccc(N2CCN(C(=O)C3COc4ccccc4O3)CC2)c1C (centres unmarked) — higher, -17.4%
- CCOC(=O)Nc1ccc2nc(N3CCCCCC3)sc2c1 — lower, -50.6%
- Cc1cccc2sc(N3CCN(C(=O)C4COc5ccccc5O4)CC3)nc12 (centres unmarked) — lower, -31.3%
- CCOC(=O)C1CCN(C(=O)C2CCN(c3nc4ccc(OC)cc4s3)CC2)CC1 — lower, -67.6%
- CCOc1ccc2nc(N3CCCCCC3)sc2c1 — higher, -19.2%
- CCOc1ccc2nc(N3CCC(C(=O)N4CCN(c5ncccn5)CC4)CC3)sc2c1 — higher, -13.4%
- CCOc1ccc2nc(N3CCC(C(=O)N4CCN(C(=O)c5ccco5)CC4)CC3)sc2c1 — lower, -81.7%
- CCOc1ccc2nc(N3CCC(C(=O)N4CCN(c5ccccn5)CC4)CC3)sc2c1 — lower, -45.7%
- Cc1ccc2ncnc(NCCCCCC(=O)O)c2c1.Cl — higher, 17.4%
- CCOc1ncccc1C(=O)Nc1cccc(S(=O)(=O)NC2=NCCC2)c1 — higher, -6.34%
- COc1ccc2[n-]c(S(=O)Cc3ncc(C)c(OC)c3C)nc2c1.COc1ccc2[n-]c(S(=O)Cc3ncc(C)c(OC)c3C)nc2c1.[Mg+2] (centres unmarked) [49665950] — higher, 16.3%
- Cc1ccc(C(=O)NCCSC2CCCCC2)cc1S(=O)(=O)Nc1ccccc1 — higher, -2.9%
- C=CCCN(Cc1ccccc1)S(=O)(=O)c1ccccc1Br — higher, 3.42%
- COc1ccc(OCCn2c(C)c(/C=N/n3cnnc3)c3ccccc32)cc1 — higher, -0.339%
- Cn1c(SCC(=O)N/N=C/c2ccc(O)c(O)c2)nc2ccccc21 — higher, 4.68%
- CCCC(C)NC(=O)COC(=O)c1ccc2c(c1)C(=O)N(Cc1ccco1)C2=O (centres unmarked) — higher, 15.8%
- Cc1ccc(NC(=O)COC(=O)c2ccc(F)cc2Cl)c(Br)c1 — higher, 14.1%
- O=C(CSc1nc2ccc(Cl)cc2[nH]1)NCc1ccco1 — lower, -51.8%
- O=C(CSc1nc2ccc(Cl)cc2[nH]1)N1CCN(C(=O)c2ccco2)CC1 — lower, -56.1%
- CCOc1ccc2nc(SCC(=O)N3CCN(C(=O)c4ccco4)CC3)sc2c1 — lower, -66.2%
- O=C(CSc1ccc(-c2nc3ccccc3[nH]2)cn1)N1CCN(C(=O)c2ccco2)CC1 — lower, -68.4%
- Cc1cc2nc(-c3ccc(SCC(=O)N4CCN(C(=O)c5ccco5)CC4)nc3)[nH]c2cc1C — higher, 2.64%
- CCOc1ccc2nc(NC(=O)C3CCN(C(=O)c4ccco4)CC3)sc2c1 — higher, 10.1%
- O=C(CSc1nc2ccccc2[nH]1)NCc1ccco1 — higher, -1.16%
- Cc1ccc2nc(SCC(=O)NCc3ccco3)[nH]c2c1 — higher, -0.695%
- O=C(CCc1nc2ccccc2[nH]1)N1CCN(C(=O)c2ccco2)CC1 — higher, 6.93%
- Cc1ccc2nc(SCC(=O)N3CCN(C(=O)c4ccco4)CC3)[nH]c2c1 — lower, -35.3%
- CCOc1ccc2nc(SCC(=O)NCc3ccco3)sc2c1 — lower, -29.8%
- O=c1oc(-c2cccs2)nc2sc3c(c12)CCCC3 — higher, -1.83%
- COc1ccc(OC)c(C(=O)c2c(C)oc3cc([N+](=O)[O-])c(O)c([N+](=O)[O-])c23)c1 — higher, 13.3%
- COc1ccc(C2C(C(C)=O)=C(O)C(=O)N2CCc2c[nH]c3ccccc23)cc1 (centres unmarked) — higher, 13.7%
- CCn1nnc(NC(=O)c2cc3ccccc3o2)n1 — higher, 4.36%
- Cc1ccc(-n2c(CC#N)n[nH]c2=S)c(C)c1 — higher, 3.3%
- O=C(NCc1ccccc1)Nc1cccn(Cc2ccccc2)c1=O — higher, 10.4%
- Cc1cccc(N2CN=c3s/c(=C\c4ccccn4)c(=O)n3C2)c1 — higher, -1.21%
- O=C(CSc1nc2ccccc2s1)N1CCN(C(=O)c2ccco2)CC1 — lower, -41.3%
- O=C(c1ccco1)N1CCN(c2nc3ccsc3c(=O)s2)CC1 — lower, -79%
- O=C(C1COc2ccccc2O1)N1CCN(c2nc3ccc([N+](=O)[O-])cc3s2)CC1 (centres unmarked) — lower, -29.8%
- O=C(CSc1nc2cc(Cl)ccc2s1)N1CCN(C(=O)c2ccco2)CC1 — lower, -71.6%
- COc1ccc2nc(N3CCN(C(=O)C4COc5ccccc5O4)CC3)sc2c1 (centres unmarked) — lower, -61.2%
- O=C(CSc1nc2cc(Cl)ccc2s1)c1ccco1 — higher, 2.2%
- Cc1ccc2nc(N3CCN(C(=O)c4ccco4)CC3)sc2c1 — lower, -32%
- Cc1ccc(Cl)c2sc(N3CCN(C(=O)c4ccco4)CC3)nc12 — higher, -10.3%
- O=C(C1COc2ccccc2O1)N1CCN(c2nc3ccccc3s2)CC1 (centres unmarked) — lower, -27.9%
